Data: PubChem BioAssay AID1347431 (National Center for Advancing Translational Sciences (NCATS), 2020)
Among all 1,200 compounds or so, fewer than 10 were called active. The call rests on the fitted dose curve; in most records, active means well fitted curve in the direction sought with a large enough effect; inconclusive means small, poorly fitted or top-dose-only effect, or another doubt; inactive means no such curve, though single readings can be large or run the other way. A selection follows.

assay: Confirmatory qHTS assay for inhibitors of Activation Induced Cytidine Deaminase (AID): UDG signals; details: UDG coupled enzyme activity counter-screen; series mostly up to 115 µM
From the text: Assay Provider (PI) Patricia Gearhart Ph.D.
National Institute on Aging
National Institute of Health (NIH), Bethesda, MD
Assay Provider (PI) Rahul Kohli Ph.D.
Perelman School of Medicine
University of Pennsylvania, Philadelphia, PA
Activation-Induced Deaminase (AID) is a cytosine deaminase which converts cytosine into uracil within stretches of ssDNA. The presence of uracil in DNA initiates a cascade of mutagenic DNA repair to introduce point mutations and DNA double strand breaks. Specific targeting of AID to the immunoglobulin heavy chain loci (Igh) promotes mutagenesis in the antibody variable region for somatic hypermutation (SHM) or switch regions leading to class switch recombination (CSR). However, AID also plays a role in accumulating unnecessary mutations across the genome. Mis-targeting of AID results in the initiation of tumor development and leads to greater drug resistance among cancer cells when continually expressed. To identify an AID inhibitor, a small molecule library will be screened in collaboration with NCATS core facility at NIH. To confirm biological function, inhibitors will be examined in an in vitro murine B-cell activation assay and subsequent secondary validation screens. Top molecules will be further screened to identify inhibitory efficacy against a wild type primary splenocytes assay. Using these approaches, we hope to identify a small molecule with great efficacy and low toxicity for use as a molecular probe to further characterize AID's intricacies, or even as a therapeutic.
A FRET based analysis of cytosine deamination, was developed to identify potential inhibitors of AID catalytic activity. This screen has two signal output, Read 1 evaluates the AID inhibition response. The second readout (Read 2) evaluates UDG response and is uses as a counterscreen to exclude false positive inhibitors. Inhibition in AID and inactivity in the UDG signal is the desired outcome for this assay.
SEQUENCE No. (e.g., 1, 2, 3, etc.); […] (e.g., Cells, Incubation, Reagent, etc.); VALUE; DESCRIPTION
1a; Reagent; 3 uL; [4/3x] 1 uM AID/2.67 U/mL UDG
1b; Reagent; 3 uL; 2 U/mL UDG
1c; Reagent; 3 uL; 1 uM AID
2a; Compound; 46 nL; Follow-up plates (0.64 uM - 10 mM)
2b; Control; 46 nL; ATA ([…] - 10 mM)
3; Time; 10 min; incubation at room temperature
5; Time; 4 hr; incubation at room temperature
6; Reagent; 4 uL; [2x] 250 mM NaOH
7; Time; 15 sec; centrifuge at 1000 rpm
8; Time; 30 min; incubation at room temperature
9a; Detection; fluorescence (Read 1: AID); EnVision (PerkinElmer) plate reader, 540 excitation and 590 emission filters
9b; Detection; fluorescence (Read 2: UDG); EnVision (PerkinElmer) plate reader, 560 excitation and 665 emission filters
NOTES (numbers refer to sequence above)
1a; Reagents were dispensed in a medium-binding black solid-bottom Greiner plates (789176F) using a BioRptr liquid dispenser. Dispense 3 uL of [4/3x] 1 uM AID (provided by Kohli lab) and [4/3x] 2 U/mL UDG (NEB M0280L) into columns 1, 2, 5 to 48.
1b; Dispense 3 uL of [4/3x] 2 U/mL UDG into column 3.
1c; Dispense 3 uL of [4/3x] 1 uM AID into column 4.
2a; Compound (7-points [uM]: 0.64; 3.2; 16; 80; 400; 2,000; 10,000; […]) double pin-transferred (Dip Factor = 2) using the Kalypsys (Wako USA) pintool equipped with a 1536 pinhead for a final concentration range of 7.32 nM - 114 uM.
2b; 10 mM Aurintricarboxylic Acid (Sigma A1895) (ATA, 8-point, n = 2, 1:2.5 dilution in column 2) double pin-transferred (Dip Factor = 2) using the Kalypsys (Wako USA) pintool equipped with a 1536 pinhead for a [final] range of 186 nM - 114 uM.
3; Room temperature incubation.
4; Dispense 1 uL of substrate mixture from the Kohli lab [4x] […] DJC20 and [4x] 250 nM DJC23 into columns 1 to 48 .
5; Room temperature incubation.
6; Dispense 4 uL of substrate mixture [2x] 250 mM NaOH into columns 1 to 48.
7; Centrifugation step to remove bubbles.
8; Room temperature incubation
9a; Fluorescence signal (column label AID) was read using the EnVision plate reader. […]

SMILES	outcome
CCc1ccc(NC(=O)c2cnn(-c3c(C)cccc3C)c2C2CCN(C(=O)OC(C)(C)C)CC2)cc1	inactive
CCOc1ccc(CNC(=O)c2c(C)nn(-c3ccc(F)cc3)c2-n2cccc2)cc1	inactive
COc1cc2c(cc1OC)C(COc1cc(C)cc(C)c1)N(C(=O)C(C)(C)C)CC2 (centres undefined)	inactive
COc1cc(NC(=O)Cn2cc(S(=O)(=O)N3CCC(C)CC3)c3ccccc3c2=O)cc(OC)c1OC	inactive
COc1ccc(C)cc1N(C)C(=O)c1c2c(nc3ccccc13)C(=O)N(C1CCCCC1)C2	inactive
COc1cccc(C(=O)Nc2nc3nc(C)c(Cc4ccccc4)c(=O)n3[nH]2)c1	inactive
Cn1c2ccccc2c2c(C(=O)N3CCN(c4cccc(C(F)(F)F)c4)CC3)cn(C3CCCCC3)c(=O)c21	inactive
O=C(CSc1nc(-c2ccc(F)cc2)nc2c1Cc1ccccc1O2)Nc1cccc(C(=O)O)c1	inactive
CC(C)Oc1ccc(C(=O)NCCc2csc(-c3cccc(F)c3)n2)cc1	inactive
CCc1ccc(OCC(=O)N(Cc2ccco2)Cc2ccco2)cc1	inactive
Cc1ccc2c(c1)C(c1ccc(F)cc1)N(C(=O)c1ccc(OC(C)C)cc1)CC(=O)N2 (centres undefined)	inactive
Cc1ccc(Cl)cc1N1CCN(C(=O)c2nn(C)c3c2CS(=O)(=O)c2ccccc2-3)CC1	inactive
CC(C)c1ccc(NC(=O)CSC2=Nc3ccccc3C3=NC(CCC(=O)NCc4ccco4)C(=O)N23)cc1 (centres undefined)	inactive
CCOc1ccc(CCNC(=O)c2cn(CC)c3ccc(S(=O)(=O)N4CCCCCC4)cc3c2=O)cc1OCC	inactive
COc1cccc(CNC(=O)c2oc3ccc4c(c3c2C)C(=O)CC(C)(C)O4)c1OC	inactive
O=C(NCCn1cc(SCc2ccccc2F)c2ccccc21)c1cccs1	inactive
Cc1ccc(Cl)cc1NC(=O)c1oc2c(c1C)-c1[nH]ncc1CC2	inactive
CN(C)c1ccc(Nc2ncnc3sc4c(c23)CCCC4)cc1	inactive
CCOC(=O)c1c(Oc2ccc(C(C)=O)cc2)nnc(-c2ccccc2)c1-c1ccccc1	inactive
O=C(O)c1ccc2c(c1)N(Cc1ccc(F)cc1Cl)C(=O)c1ccccc1S2	inactive
CCCCCN1C(C(=O)c2ccccc2)=C(OC(=O)CC)c2ccccc2S1(=O)=O	inactive
O=C(CCS(=O)(=O)c1nc(-c2cccs2)cc(C(F)(F)F)n1)Nc1ccc(OC(F)(F)F)cc1	inactive
CCc1ccc(C(c2ccccc2)c2c(C)[nH]c3ccccc23)s1 (centres undefined)	inactive
Cc1ccc2c(c1)-c1ncc(C(=O)c3cc(Br)ccc3O)cc1CO2	inactive
Cc1ccc(Nc2nnc(-c3ccc(C)c(S(=O)(=O)N4CCN(C)CC4)c3)c3ccccc23)c(C)c1	inactive

SMILES	outcome
CCn1c(=O)c2cc(C(=O)NCCCN(C)Cc3ccccc3)sc2c2ccccc21	inactive
COc1ccc(CCNC(=O)c2cc(Nc3cc(C)cc(C)c3)nc3ccccc23)cc1OC	inactive
Cc1ccc(-c2nc3nc(C)cc(C)n3c2Nc2ccc3c(c2)OCCO3)cc1	inactive
Cc1ccc(C)c(N2CCN(C(=O)c3cc(S(=O)(=O)N4CCCCC4)cn3C)CC2)c1	inactive
Cc1cc(C)c(NC(=O)CCCn2c(C)c3cnn(-c4ccccc4)c(=O)c3c2C)c(C)c1	inactive
CCOC(=O)c1ccc(-n2c(N)c(C(=O)OC)c3nc4ccccc4nc32)cc1	inactive
Cc1ccc(C(=O)c2cn(Cc3ccccc3)c3ccccc3c2=O)cc1	inactive
COc1cccc(-c2nc3cc(NC(=O)c4ccc(C)c([N+](=O)[O-])c4)ccc3o2)c1	inactive
Cc1ccc2c(c1)-c1c(cnn1CC(=O)N1CCN(c3cccc(C(F)(F)F)c3)CC1)CO2	inactive
O=C(CC1N=C2c3ccccc3N=C(SCc3ccccc3F)N2C1=O)NCc1ccc2c(c1)OCO2 (centres undefined)	inactive
Cc1nn(C(=O)c2ccccc2)c(C)c1Sc1ccc(Cl)cc1	inactive
Cc1ccc(C)c(NC(=O)CSc2nccn2-c2cccc(C)c2C)c1	inactive
O=C(c1cccc(Cl)c1)N(Cc1ccco1)Cc1ccccc1Cl	inactive
Cc1cccc(-c2nnc(SCC(=O)N3CCCc4ccccc43)o2)c1	inactive
CCc1ccccc1NC(=O)[C@H](Cc1ccccc1)N1Cc2ccccc2C1=O	inactive
COc1ccc(Cn2cc(C(=O)c3ccc(OC)cc3)c(=O)c3cc4c(cc32)OCCO4)cc1	inactive
Cc1cc(C)c2c(CC(=O)N(Cc3ccc(Cl)cc3)Cc3ccco3)coc2c1	inactive
Cc1ccc(N(Cc2cccs2)C(=O)c2ccccc2)cc1	inactive
COc1ccc(Nc2cc(C)c3cc(NC(=O)COc4cccc(C)c4)ccc3n2)cc1	inactive
CCN(C(=O)c1cc2cc3ccc(OC)cc3nc2o1)c1cccc(C)c1	inactive
COc1ccc(-c2cn3c(n2)sc2cc(C(=O)NCCCN4CCCCC4)ccc23)cc1	inactive
COc1ccc(CCNC(=O)CS(=O)Cc2nc(-c3ccc(C)cc3)oc2C)c(OC)c1 (centres undefined)	inactive
COc1ccc(Cl)cc1NC(=O)CSc1nc(=O)n(Cc2ccco2)c2c1CCC2	inactive
COc1ccc(C(=O)c2cn(Cc3ccccc3F)c3cc4c(cc3c2=O)OCCO4)cc1OC	inactive
